gsp ag: activates gsp, the McCune-Albright syndrome mutation. AID 624287. gsp mutant cells, cAMP HTRF, 30 min. actives 0.13% (n = 340,000). Potency, µM (titrated, usually from 76.9 µM), hits mostly activators; active = well fitted activation curve with a large enough effect; inconclusive = small, poorly fitted or top-dose-only effect, or another doubt; inactive = no such curve, though single readings can be large or run the other way; cell line not stated here;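 also: phosphodiesterase inhibitor Ro 20-1724 added with compounds to block cAMP breakdown; nearly all actives have a fitted effect of over 60% in size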
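Cells stably selected in G418 were plated at 2000/well, grown 16-24 hr, then given compounds in DMSO with the PDE inhibitor […] (300 uM solution added) for 30 min at 37C; cAMP was read by HTRF.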
Mito fusion yeast: mitochondrial division inhibition or fusion activation | S. cerevisiae fusion-defective mutant growth rescue, CellTiterGlo 48 h | Potency, µM (titrated, usually from 46.1 µM), most hits filed as activators | actives 0.23% (n = 320,000); also: nearly all actives have a fitted effect of over 45% in size
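Temperature-sensitive fusion-defective S. cerevisiae (e.g. fzo1-1, mgm1-5) were grown with compound in YPEG medium (3% ethanol, 3% glycerol) for 48 hours at 37C. Growth rescue was measured as viability by CellTiterGlo luminescence after 10 minutes at ambient.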
FUS yeast rescue: suppressors of FUS proteinopathy in yeast; S. cerevisiae FUS-expressing, growth rescue, OD600, 24 h; Potency, µM (series often up to 76.6 µM), most hits filed as activators; actives 0.24% (n = 390,000); AID 1347120; also: nearly all actives have a fitted effect of over 55% in size
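FUS-expressing yeast, raffinose-pregrown, induced in 2% galactose minimal medium at OD 0.005; compounds in a dilution series, 24hr at 30C. Growth restoration read as absorbance at 600 nm. CP55940 positive control, DMSO negative.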
ALOX12 inh: blocks human arachidonate 12S-lipoxygenase; actives 1.1% (n = 580,000); P18054; Potency, µM (highest dose often 108 µM), hits mostly inhibitors; AID 1671190; purified 12hLO, xylenol orange hydroperoxide absorbance
Target sequence (P18054 whole entry, looked up): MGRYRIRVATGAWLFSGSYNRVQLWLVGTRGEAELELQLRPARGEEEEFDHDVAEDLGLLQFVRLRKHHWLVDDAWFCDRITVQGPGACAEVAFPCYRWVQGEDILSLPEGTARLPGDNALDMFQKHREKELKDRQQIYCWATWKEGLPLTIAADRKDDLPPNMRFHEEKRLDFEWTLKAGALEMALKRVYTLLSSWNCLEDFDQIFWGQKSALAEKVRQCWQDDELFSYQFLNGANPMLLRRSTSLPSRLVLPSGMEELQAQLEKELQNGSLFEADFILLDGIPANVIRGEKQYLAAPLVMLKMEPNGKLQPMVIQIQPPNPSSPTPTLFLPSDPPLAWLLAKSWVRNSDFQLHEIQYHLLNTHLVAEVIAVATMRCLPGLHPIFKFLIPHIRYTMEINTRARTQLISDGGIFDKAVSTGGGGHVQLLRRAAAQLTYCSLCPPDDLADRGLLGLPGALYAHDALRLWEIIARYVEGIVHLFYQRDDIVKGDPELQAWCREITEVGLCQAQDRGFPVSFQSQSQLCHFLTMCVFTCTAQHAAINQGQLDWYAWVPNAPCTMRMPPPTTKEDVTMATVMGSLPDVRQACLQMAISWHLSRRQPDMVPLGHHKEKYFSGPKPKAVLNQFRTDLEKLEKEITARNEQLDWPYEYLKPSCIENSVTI
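Purified human 12hLO (150 nM final) in 25 mM Hepes, 0.01% Triton X-100, pH 7.0 was preincubated 15 min at room temperature with compound. Then 40 uM arachidonic acid was added, 30 min. Hydroperoxide was read by Fe-XO absorbance ratio 573/405 nm.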
gsp antag: antagonists of gsp mutant (McCune-Albright syndrome); actives 0.4% (n = 340,000); Potency, µM (titrated, usually from 76.9 µM), hits mostly inhibitors; gsp-mutant cells, cAMP HTRF, 30 min; calls by dose curve; cell line not stated here;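 also: intracellular cAMP measured with PDE inhibitor Ro 20-1724 present during compound exposure; nearly all actives have a fitted effect of over 65% in size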
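G418-selected cells were plated in DMEM/10% FBS for 16-24 h at 37C, then treated with compounds plus the PDE inhibitor […] (300 uM solution added) for 30 min at 37C. Intracellular cAMP was measured by HTRF after 30 min lysis at room temperature.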
Each line names hits and unclear results; the compound was inactive in the other large screens. Rows were chosen to be rich in hits. Some 1.6% of all compounds tested hit in one or more screens of this group. Unless noted, calls follow the shape of the dose curve; as a rule, active = well fitted curve in the direction sought with a large enough effect; inconclusive = small, poorly fitted or top-dose-only effect, or another doubt; inactive = no such curve, though single readings can be large; an effect the other way counts as inactive or inconclusive.

O=C(Cc1ccsc1-c1ccccc1)NO	ALOX12 inh 15.8µM
O=C(O)Cc1ccccc1C(=O)O	none
Cc1ccc2[nH]c(=O)c(CN(CCc3ccccc3)C(c3nnnn3Cc3ccco3)C(C)C)cc2c1 (configuration not stated)	ALOX12 inh 11µM
CN(C)c1ccc(/C(=N\O)C(F)(F)F)cc1	gsp antag 39.8µM
Nc1ccccc1SC(CC(=O)c1ccccc1)c1ccc([N+](=O)[O-])cc1 (configuration not stated)	ALOX12 inh inconclusive (no result: Mito fusion yeast, gsp antag)
COC(=O)c1sc2ncccc2c1OCc1cccc(Cl)c1	gsp antag inconclusive
Cc1ccc(C2NC(=O)N(CC(=O)Nc3ccc4c(c3)OCCO4)C3=C2C(=O)OC3)cc1 (configuration not stated)	none (no result: gsp ag, Mito fusion yeast, FUS yeast rescue, gsp antag)
CC(=O)c1sc2ccccc2c1C	none (no result: gsp ag, Mito fusion yeast, FUS yeast rescue, gsp antag)
COc1cc(CNc2ccc(O)cc2)cc(Br)c1OCc1ccccc1F	none (no result: ALOX12 inh)
CCc1c(C)sc(NC(=S)Nc2cccnc2)c1C(=O)OC	none
Cc1ccc2c(c1)C(c1ccc(F)cc1)N(C(=O)c1ccc(S(=O)(=O)N3CCCCC3)cc1)CC(=O)N2 (configuration not stated)	FUS yeast rescue 31.6µM (no result: gsp ag, Mito fusion yeast, gsp antag)
O=Cc1[nH]c2ccccc2c1N(C(=O)CCl)c1ccc([N+](=O)[O-])cc1	ALOX12 inh 40µM
O=C(NN1C(=O)c2ccccc2NC1c1ccc([N+](=O)[O-])o1)c1ccccc1 (configuration not stated)	none
Clc1ccc(N2CCN(c3ncnc4nc[nH]c34)CC2)cc1Cl	none (no result: gsp ag, Mito fusion yeast, FUS yeast rescue, gsp antag)
COc1cccc(CNC(=O)COC(=O)/C(C#N)=C/c2ccc(N(C)C)cc2)c1	gsp ag 25µM
CC(C)CCn1c(SCC(=O)c2ccccc2)nc2c1c(=O)n(C)c(=O)n2C	ALOX12 inh 17.8µM (no result: gsp ag, Mito fusion yeast, FUS yeast rescue, gsp antag)
Cc1ccc(C(C)C)c(OCCCNCc2cccnc2)c1	none
Cc1cccc(-n2c(=S)[nH]c3sc4c(c3c2=O)CCc2ccccc2-4)c1	ALOX12 inh 15.8µM
CC(C)(C)C(=O)NCc1cccc(Oc2ccccc2)c1	none (no result: gsp ag, Mito fusion yeast, FUS yeast rescue, gsp antag)
Cc1ccccc1OCc1n[nH]c(=S)n1Cc1ccccc1	Mito fusion yeast inconclusive, ALOX12 inh 50µM
CCCn1c(=O)[nH]c(=O)c2c1nc(-c1ccc(C#N)cc1)n2CCN1CCOCC1	ALOX12 inh 28.2µM (no result: gsp ag, Mito fusion yeast, FUS yeast rescue, gsp antag)
O=C1NCCCCCCN(Cc2ccncc2)[C@@H]2CN(Cc3ccccn3)CC[C@H]12	none (no result: gsp ag, Mito fusion yeast, FUS yeast rescue, gsp antag)
CC/C(C)=N/Nc1cccc([N+](=O)[O-])c1	ALOX12 inh 1.1µM
Cc1ccc(C)c(S(=O)(=O)N/N=C2/CCCc3ccccc32)c1	none
COc1ccc(C(=O)COC(=O)c2cc(S(=O)(=O)N3CCCCC3)ccc2N2CCOCC2)c(OC)c1	gsp ag inconclusive, FUS yeast rescue 15.8µM
O=S(=O)(c1cccc2nsnc12)N(Cc1ccc2c(c1)OCO2)C1CCCC1	none (no result: gsp ag, Mito fusion yeast, FUS yeast rescue, gsp antag)
COCc1n[nH]c(=S)n1Cc1ccc(Cl)cc1	ALOX12 inh 16µM (no result: gsp ag, Mito fusion yeast, FUS yeast rescue, gsp antag)
Cc1ccc(C(=O)/C=C/c2cc(Br)c(O)c(Br)c2)cc1	ALOX12 inh 28µM (no result: gsp ag, Mito fusion yeast, FUS yeast rescue, gsp antag)
Nc1nc2c(s1)C(c1ccccc1Cl)CC(=O)N2 (configuration not stated)	ALOX12 inh 20µM (no result: gsp ag, Mito fusion yeast, FUS yeast rescue, gsp antag)
O=C(NCc1ccccc1)c1cc2cc(F)ccc2[nH]1	none (no result: gsp ag, Mito fusion yeast, FUS yeast rescue, gsp antag)
CC(=O)Nc1ccc(CN2CCC3(CC(c4cccc(C(F)(F)F)c4)=NO3)C2)cc1 (configuration not stated)	none (no result: gsp ag, Mito fusion yeast, FUS yeast rescue, gsp antag)
N#C/C(=N\Nc1ccc(Cl)c(Cl)c1)C(=O)C1CC1	gsp antag 25.1µM
COc1ccc(CNC(=O)CN(c2ccc(C(C)C)cc2)S(=O)(=O)c2c(C)n[nH]c2C)cc1	none (no result: gsp ag, Mito fusion yeast, FUS yeast rescue, gsp antag)
Cc1ccccc1C(=O)NC(NC(=O)c1ccccc1C)c1ccc(Cl)cc1	none (no result: gsp ag, Mito fusion yeast, FUS yeast rescue, gsp antag)
COc1cc(C(=O)NC(=S)NC(C)C)cc(OC)c1OC	ALOX12 inh 35µM (no result: FUS yeast rescue)
CCOC(=O)[C@]12CCCC=C1N(Cc1ccc(Cl)cc1Cl)C(=O)[C@H](CC(=O)N1CCN(C(=O)c3ccco3)CC1)C2	FUS yeast rescue 17.8µM, ALOX12 inh inconclusive (no result: gsp ag, Mito fusion yeast, gsp antag)
CCc1c(C)sc(NC(=S)Nc2nc(C)cc(C)n2)c1C(=O)OC	gsp ag inconclusive, ALOX12 inh 22µM
CCc1ccccc1-n1c(C)c(C)n2c3c(=O)[nH]c(=O)n(C)c3nc12	none (no result: gsp ag, Mito fusion yeast, FUS yeast rescue, gsp antag)
